Bioassay records as filed in PubChem BioAssay.
WRN helicase inh-1 = blocks human WRN helicase; WRN helicase unwinding, fluorescent forked duplex, kinetic; Potency, µM (series often up to 114 µM), inactives show top-dose activity change, negative = inhibition, hits mostly inhibitors; hit rate 0.46% among 360,000; AID 651768; note: % is set by controls: 0 for no effect and ±100 for the full control effect; nearly all actives have a fitted effect of over 55% in size
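Enzyme (20 nM final) and test compound sit together 15 min at room temperature before substrate addition. Substrate is a single-forked duplex oligonucleotide (100 nM) labelled with fluorophore and quencher, with 2 mM ATP; helicase unwinding raises red fluorescence, read kinetically.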
Pol beta inh = DNA polymerase beta (human) inhibition; P06746; Pol beta primer extension/strand displacement, fluorescence kinetic; Potency, µM (titrated, usually from 114 µM), inactives show at the highest dose activity change, negative = inhibition, usual class: inhibitors; hit rate 1.3% among 340,000; AID 485314; note: % is set by controls: 0 for no effect and ±100 for the full control effect
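Curves were derived by four-parameter Hill fits of normalized qHTS data. The kinetic fluorescent primer-extension read was taken at 0 and 10 min after 50 nM substrate, following a 15 min room-temperature preincubation of 10 nM enzyme with compounds.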
Pol eta inh-1 = DNA polymerase eta (human) inhibition | Q9Y253 | recombinant Pol eta, fluorescent DNA replication assay | Potency, µM (highest dose often 114 µM), without a hit: at the highest dose activity change, negative = inhibition, actives largely listed as inhibitors | hit rate 1.2% among 390,000; note: % is set by controls: 0 for no effect and ±100 for the full control effect
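Fluorescent replication assay: 50 nM final substrate added after a 15 min room-temperature compound preincubation with 10 nM enzyme. Signal taken at 0 min and again at 10 min.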
Pol kappa inh-1 = DNA polymerase kappa (human) inhibition; Q9UBT6; purified Pol kappa, fluorescent DNA synthesis assay, 10 min; Potency, µM (doses to about 107 µM), without a hit: at the top dose activity, negative = inhibition, usual class: inhibitors; hit rate 0.53% among 400,000; note: % is set by controls: 0 for no effect and ±100 for the full control effect
Target sequence (Q9UBT6 whole entry, looked up): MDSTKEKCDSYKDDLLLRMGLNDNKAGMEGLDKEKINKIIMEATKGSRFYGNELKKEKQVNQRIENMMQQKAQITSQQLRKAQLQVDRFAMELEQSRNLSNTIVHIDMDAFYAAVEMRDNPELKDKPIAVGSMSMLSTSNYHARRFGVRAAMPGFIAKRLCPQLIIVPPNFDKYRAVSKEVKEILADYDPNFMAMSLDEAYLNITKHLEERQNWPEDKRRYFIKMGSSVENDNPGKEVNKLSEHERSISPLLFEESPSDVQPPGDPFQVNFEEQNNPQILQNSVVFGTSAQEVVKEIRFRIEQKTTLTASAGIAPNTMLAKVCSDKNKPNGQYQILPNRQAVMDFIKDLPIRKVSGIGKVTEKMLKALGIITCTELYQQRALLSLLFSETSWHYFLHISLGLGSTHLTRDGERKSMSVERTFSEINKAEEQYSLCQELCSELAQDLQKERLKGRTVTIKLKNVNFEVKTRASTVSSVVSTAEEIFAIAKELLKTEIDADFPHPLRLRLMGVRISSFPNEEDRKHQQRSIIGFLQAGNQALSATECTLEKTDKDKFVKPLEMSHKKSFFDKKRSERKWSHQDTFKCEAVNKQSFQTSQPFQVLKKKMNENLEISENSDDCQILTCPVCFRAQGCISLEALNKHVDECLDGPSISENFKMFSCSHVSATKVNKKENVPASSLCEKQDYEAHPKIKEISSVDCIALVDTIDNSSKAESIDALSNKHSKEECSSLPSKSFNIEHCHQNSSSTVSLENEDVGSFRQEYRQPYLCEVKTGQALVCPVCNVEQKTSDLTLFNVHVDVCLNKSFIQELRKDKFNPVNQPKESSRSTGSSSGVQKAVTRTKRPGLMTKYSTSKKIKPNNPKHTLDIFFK
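Fluorescent qHTS in 1536-well format: enzyme (10 nM) and compound sat 15 min at room temperature before 50 nM substrate (final) was added. Signal taken at 0 and 10 min; no-enzyme buffer wells were negative controls.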
Pol iota inh = inhibitors of human DNA polymerase iota; Pol iota fluorescent replication assay, 10 min; Potency, µM (doses to about 115 µM), without a hit: at the highest dose activity, negative = inhibition, hits mostly inhibitors; hit rate 1% among 390,000; AID 588590
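Fluorescent replication assay read twice, at 0 min and 10 min after adding 50 nM (final) substrate. Enzyme (10 nM) and compounds were first incubated 15 min at room temperature; enzyme-free buffer wells were negative controls.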
FEN1 inh-1 = human FEN1 inhibition | P39748 | Recombinant FEN1 flap cleavage, fluorescence, 15 min | Potency, µM (top dose mostly 114 µM), for the others: at the top dose activity change, negative = inhibition, most hits filed as inhibitors | hit rate 0.35% among 390,000 | AID 588795; note: % is set by controls: 0 for no effect and ±100 for the full control effect; nearly all actives have a fitted effect of over 65% in size
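Read-out was taken twice, immediately and after 15 min, following addition of 50 nM substrate to 10 nM FEN1 that had sat with test compound for 15 min at room temperature. Curves came from a four-parameter Hill model.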
TbPGK inh = blocks T. brucei phosphoglycerate kinase; shares compounds with Pol kappa inh-1; TbPGK coupled GAPDH assay, Kinase-Glo luminescence; hit rate 79% among 500; Potency, µM (series often up to 57.5 µM), for inactives: top-dose activity change, negative = inhibition, hits mostly inhibitors; note: % is set by controls: 0 for no effect and ±100 for the full control effect; nearly all actives have a fitted effect of over 65% in size
Pol iota confirm = Confirm cherry-picked inhibitors of human polymerase iota | hit rate 77% among 1,500 | Potency, µM, usual class: inhibitors | shares compounds with Pol kappa inh-1 | Pol iota primer extension, TAMRA/BHQ fluorescence
Pol kappa inh-2 = confirmation of human DNA polymerase kappa inhibitors. purified Pol-kappa, fluorescent strand-displacement substrate. AID 720501. shares compounds with Pol eta inh-1. Potency, µM, actives largely listed as inhibitors. hit rate 76% among 920
Pol eta inh-2 = confirmation of human DNA polymerase eta inhibitors. shares compounds with Pol eta inh-1. Pol eta primer extension, TAMRA/BHQ fluorescence, 10 min. Potency, µM, actives largely listed as inhibitors. hit rate 64% among 2,600
FEN1 inh-2 = FEN1 inhibition, cherry-pick retest; shares compounds with FEN1 inh-1; FEN1 flap cleavage, TAMRA/BHQ2 fluorogenic DNA substrate; Potency, µM, most hits filed as inhibitors; hit rate 79% among 880; note: nearly all actives have a fitted effect of over 60% in size
WRN helicase inh-2 = confirmation of human WRN helicase inhibitors | shares compounds with WRN helicase inh-1 | WRN helicase DNA unwinding, fluorescence kinetic | Potency, µM (top dose mostly 57.1 µM), inactives show at the top dose activity, negative = inhibition, actives largely listed as inhibitors | AID 720497 | hit rate 63% among 610; note: nearly all actives have a fitted effect of over 65% in size
TO DNA binding = counter-screen for WRN helicase inhibitors: DNA binding | thiazole orange DNA binding displacement, fluorescence | Potency, µM (doses to about 57.1 µM), for inactives: top-dose activity change, negative = inhibition, usual class: inhibitors | shares compounds with WRN helicase inh-1 | hit rate 10% among 610;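 note: drop in dye fluorescence marks compound binding to DNA; % is set by controls: 0 for no effect and ±100 for the full control effect; nearly all actives have a fitted effect of over 60% in size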
BLM counter = blocks human BLM helicase in WRN counterscreen; shares compounds with WRN helicase inh-1; Recombinant BLM helicase DNA unwinding, red fluorescence; Potency, µM (highest dose often 57.1 µM), without a hit: top-dose activity change, negative = inhibition, actives largely listed as inhibitors; hit rate 60% among 610; AID 720503; note: nearly all actives have a fitted effect of over 60% in size
* hit, by the source's call; u = inconclusive; x = no result given; [ ] = remark or other dose. Compounds with a hit are over-represented: about 2.4% of the library has one in this group of screens. Calls come from the whole dose curve; as a rule, active = well fitted curve in the direction sought with a large enough effect; inconclusive = small, poorly fitted or top-dose-only effect, or another doubt; inactive = no such curve, though single readings can be large; an effect the other way counts as inactive or inconclusive. Potency is the fitted concentration of half-maximal effect.

SMILES	WRN helicase inh-1	Pol beta inh	Pol eta inh-1	Pol kappa inh-1	Pol iota inh	FEN1 inh-1	Pol iota confirm	Pol eta inh-2	FEN1 inh-2	WRN helicase inh-2	TO DNA binding	BLM counter	others
c1ccc(CNc2ncnc3ccc(-c4ccc5c(c4)OCO5)cc23)cc1	x	x	x	-6%[60.1 µM]	x	x	x	x	x	x	x	x
COc1ccc(O)c(C(=O)c2cc(SCC(=O)O)c3nc4sc5c(c4c(=O)n3c2)CCCC5)c1	25µM*	u	22µM*	u	u	u	21*	48*	38*	22µM*	u	5.4µM*
O=C(Nc1ccccc1Cl)c1sc2cccc(Cl)c2c1Cl	x	-10%	17%	-6%	2%	16%	x	x	x	x	x	x
Cc1ccc(-c2nc3c(c(SCC(=O)Nc4cccc(C(=O)O)c4)n2)Cc2cccc(C)c2O3)cc1	x	1.8µM*	x	u	u	u	8.4*	85*	x	2.2µM*	2.7µM*	0.86µM*	Pol kappa inh-2=3.8*
CCOC(=O)CC(NS(=O)(=O)c1ccc2[nH]cc(C(=O)O)c(=O)c2c1)c1ccc(OCC)c(OC)c1 (centres undefined)	1%[11.6 µM]	3.5µM*	4µM*	50µM*	20µM*	-17%	34*	27*	x	x	x	x
CCn1c(CCC(N)=O)nnc1SCC(=O)c1cc(C)n(C2CC2)c1C	4%	x	-16%	-9%	17%	-5%	x	x	x	x	x	x
CC1=C(C(=O)Nc2ccccc2)C(c2ccc[nH]2)n2ncnc2N1 (centres undefined)	x	8.9µM*	x	u	u	u	8.4*	8.5*	76*	7.6µM*	u	1.1µM*	Pol kappa inh-2=3.4*
Cc1cc(OCC(=O)Nc2ccc(N3CCN(C(=O)c4ccco4)CC3)cc2)cc(C)c1Cl	u	u	79µM*	-3%	u	u	53*	u	x	u	-10%	5.4µM*
O=C(CSc1nc(-c2cccs2)cc(C(F)(F)F)n1)NCc1ccccc1	6%	30%	-1%	-18%	1%	-2%	x	x	x	x	x	x
O=C(O)c1cccc(N2C(=O)c3cc([N+](=O)[O-])cc4cc([N+](=O)[O-])cc(c34)C2=O)c1	40µM*	6.3µM*	4µM*	22µM*	2.2µM*	20µM*	42*	24*	x	27µM*	-26%	u	TbPGK inh=10µM*;Pol kappa inh-2=15*
CC1CCCCN1C(=O)CSc1nc(N)cc(=O)[nH]1 (centres undefined)	10%	34%	-12%	-8%	6%	0%	x	x	x	x	x	x
Cc1cc(N/N=C/c2ccc(N(C)C)cc2)c2ccccc2n1	-2%	-2%	u	-8%	3%	-1%	x	x	x	x	x	x
CN=c1scc(C)n1/N=C/c1cc(Br)c(O)c(OC)c1	-5%	1%	-8%	-4%	168%	2%	x	x	x	x	x	x
O=c1cc(N2CCNCC2)nc2sc(-c3ccncc3)nn12	x	x	x	x	x	x	27*	76*	x	6.1µM*	6.8µM*	1.2µM*
CC1=NN(c2cccc(C(=O)O)c2)C(=O)/C1=C\C=C\c1ccco1	4.7µM*	0.56µM*	-98%	7.1µM*	1.3µM*	22µM*	2.4*	1.5*	24*	1.5µM*	-21%	0.96µM*	TbPGK inh=2.9µM*
CCN1CCN(C(c2cccs2)C(C)NC(=O)c2ccccc2)CC1 (centres undefined)	-3%	7%	-14%	-15%	4%	1%	x	x	x	x	x	x
COc1cc(-c2ccc3ncnc(NCc4ccc(C)o4)c3c2)cc(OC)c1OC	x	x	x	x	x	x	x	x	u	x	x	x
CN(C)c1ccc2nc3c(=O)[nH]c(=O)nc-3n(CC(O)C(O)C(O)CO)c2c1 (centres undefined)	3µM*	25µM*	u	u	28µM*	45µM*	24*	38*	34*	22µM*	287%	22µM*	Pol kappa inh-2=u
O=C(O)c1cccc2cccc(-c3c4ccc(=O)c(O)c-4oc4c(O)c(O)ccc34)c12	3.5µM*	x	-98%	1.1µM*	0.71µM*	3.2µM*	0.67*	0.95*	3.4*	1.5µM*	4.3µM*	0.38µM*	TbPGK inh=0.33µM*
C/C(N)=C(/C#N)C(=O)CSc1nnc(Nc2cccc(C)c2)s1	u	40µM*	20µM*	u	u	u	75*	u	x	-26%	-6%	u
O=C(Nc1nc(-c2ccco2)cs1)c1ccccc1	u	0%	u	u	u	-24%	x	x	x	x	x	x
O=C(Nc1ccccn1)C1COc2ccccc2O1 (centres undefined)	2%	2%	4%	-2%	6%	-1%	x	x	x	x	x	x
CCOc1ncccc1C(=O)OCC(=O)Nc1ccc(C)c(S(=O)(=O)N2CCOCC2)c1	-1%	2%[57.1 µM]	-8%	0%	14%	10%	x	x	x	x	x	x
CC1(C)CCCN(C(=O)c2coc(=O)c(Br)c2)C1	18µM*	0.45µM*	0.89µM*	14µM*	10µM*	56µM*	x	x	x	1.9µM*	u	0.48µM*	TbPGK inh=0.82µM*
CC(C)CNC(=O)C1Nc2ccccc2C2C=CCC12 (centres undefined)	5%	x	-15%	-15%	u	-20%	x	x	x	x	x	x
